Source: PubChem
Hits are enriched below; roughly 19% of the tested compounds scored in any of these assays.
TDP1 cell CPT = DT40-hTDP1 cell growth loss with CPT; actives 12% (n = 420,000); chicken DT40 Tdp1-/-;hTDP1 cells + 20 nM CPT, ATP luminescence, 48 h; Potency, µM (doses to about 46.2 µM), usual class: inhibitors; note: nearly all actives have a fitted effect of over 55% in size
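Chicken DT40 Tdp1-/- cells stably complemented with human TDP1 were seeded at 400 cells/well in medium containing 20 nM camptothecin, exposed to pin-transferred compounds, and grown at 37 °C for at least 48 hr. Viability was read as ATP luminescence.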
HT1080 IDH1KD tx = HT-1080 IDH1 knockdown cell toxicity (counter line); HT-1080 IDH1 knockdown viability, ATP luminescence, 48 h; actives 2% (n = 360,000); AID 686971; Potency, µM (highest dose often 46.1 µM), hits mostly cytotoxic
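Luminescent ATP read-out (CellTiter-Glo, 10 min at room temperature) after 48 h compound exposure at 37 °C gave viability of IDH1-knockdown HT-1080 cells. Activity was normalised to DMSO and cell-free wells, then fitted as concentration-response curves.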
HT1080NT lethal = kills 2HG-producing HT-1080-NT fibrosarcoma cells; Potency, µM (doses to about 46.1 µM), most hits filed as cytotoxic; HT-1080-NT fibrosarcoma viability, CellTiter-Glo ATP luminescence, 48 h; actives 1.6% (n = 360,000);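 note: NT is the 2HG producing partner of a matched IDH1 knockdown line; nearly all actives have a fitted effect of over 55% in size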
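Toxicity toward the 2HG-producing NT line was scored as %Activity, normalised to DMSO and no-cell wells, from CellTiter-Glo luminescence after 48 hours' treatment.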
TDP1 cell noCPT = qHTS for Inhibitors of human tyrosyl-DNA phosphodiesterase 1 (TDP1): qHTS in cells in absence of CPT. Potency, µM (titrated, usually from 46.2 µM), actives largely listed as inhibitors. actives 15% (n = 420,000). DT40 Tdp1-/- hTDP1 cells, no CPT, ATP luminescence, 48 h; note: nearly all actives have a fitted effect of over 55% in size
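DT40 Tdp1-/-;hTDP1 cells, no CPT (DMSO vehicle only), 400 cells/well; compounds pin-transferred; ≥48 hr, 37 °C; CellTiter-Glo 30 min RT dark, luminescence read.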
IL1B secr inh = blocks inflammasome-driven IL-1 beta release | activity change, % at 57.5 µM | THP-1 LPS/ATP IL-1B secretion, AlphaLISA, 16 h; hits give low values | actives 4.7% (n = 360,000); in the data active = activity change below about -50%; inconclusive = mostly about -30% to -49%
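THP-1 cells pretreated 1 hr with compounds (up to 57.5 uM final), then stimulated with LPS (250 ng/mL final) plus ATP (1.25 mM final); secreted IL-1B measured by AlphaLISA after 16 hr, decreased signal indicating inhibition.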
Each line names hits and unclear results; the compound was inactive in the other large screens. Unless noted, calls come from the whole dose curve; as a rule, active = well fitted curve in the direction sought with a large enough effect; inconclusive = small, poorly fitted or top-dose-only effect, or another doubt; inactive = no such curve, though single readings can be large; an effect the other way counts as inactive or inconclusive.

Cc1nn(CCOc2ccccc2)c(=O)n1-c1c(F)cccc1F	none
Cc1ccc2[nH]c(=O)c3cc(C(=O)NC4CCC(C)CC4)sc3c2c1 (stereo not given)	none (no result: HT1080 IDH1KD tx, HT1080NT lethal, IL1B secr inh)
O=C(Nc1ccc2c(c1)OCCO2)c1cc2sccc2n1Cc1ccc(F)cc1	TDP1 cell CPT inconclusive, TDP1 cell noCPT inconclusive (no result: IL1B secr inh)
COC(=O)CNc1nc(-c2ccccc2F)nc2ccccc12	TDP1 cell noCPT inconclusive
C=CCn1c(COc2ccccc2F)nnc1SCC(=O)c1c[nH]c2ccccc12	TDP1 cell CPT 26µM, TDP1 cell noCPT 23µM
O=C(Nc1ccc(NC(=O)c2cccs2)cc1)c1ccc2c(c1)OCO2	TDP1 cell CPT inconclusive, HT1080 IDH1KD tx 12µM, HT1080NT lethal inconclusive
Cc1cccc(/C=N/NC(=O)C[n+]2ccccc2)c1	none
COc1ccc(O)c(C(=O)c2cnn(C(=O)c3cccc(S(=O)(=O)N4CCOCC4)c3)c2)c1	none
COc1ccc(N2CCN(c3oc(-c4ccc(OC)c(OC)c4)nc3C#N)CC2)cc1	TDP1 cell CPT inconclusive, TDP1 cell noCPT 18µM
COc1ccc(CNC(=S)Nc2ccccc2)cc1	none
COc1ccc(NS(=O)(=O)c2cccc(C(=O)OCC(=O)N3CCN(c4ccc(OC)cc4)CC3)c2)cc1	TDP1 cell CPT 13µM, TDP1 cell noCPT 13µM
Cc1no[n+]([O-])c1COc1ccc(/C=C2\NC(=S)NC2=O)cc1	IL1B secr inh -53.4
CCS(=O)(=O)N1Cc2ccccc2CC1C(=O)N(C)CC(=O)Nc1ccc(F)c(F)c1F (stereo not given)	none
O=C1c2ccccc2C(c2nnnn2-c2ccc3c(c2)OCCO3)N1Cc1ccc2c(c1)OCO2 (stereo not given)	TDP1 cell CPT 18.4µM, TDP1 cell noCPT 16.4µM
COc1ccc(CNC(=O)c2cc3cc4ccc(C)cc4nc3o2)cc1	TDP1 cell CPT inconclusive, TDP1 cell noCPT 23.1µM (no result: HT1080 IDH1KD tx, HT1080NT lethal, IL1B secr inh)
CCCCNC(=S)Nc1ccc(-c2nc3ccc(C)cc3s2)cc1	TDP1 cell CPT inconclusive, TDP1 cell noCPT 18µM
CC1CCC(NC(=O)CN2C(=O)C3CC=CCC3C2=O)CC1 (stereo not given)	TDP1 cell noCPT 5.8µM
Cc1ccc(NC(=O)CN2CCCC2c2cccn2C)c(Br)c1 (stereo not given)	TDP1 cell CPT inconclusive, TDP1 cell noCPT 15µM
Cc1nc2c(C(=O)NC(C)c3ccccc3)cnn2c(C)c1Cc1ccccc1 (stereo not given)	TDP1 cell CPT 13µM, TDP1 cell noCPT inconclusive (no result: HT1080 IDH1KD tx, HT1080NT lethal, IL1B secr inh)
Clc1ccc(Sc2cc(N3CCOCC3)nc(-c3ccccc3)n2)cc1	TDP1 cell CPT inconclusive, TDP1 cell noCPT 29µM
O=C(O)C1CCCCC1C(=O)Nc1ccccc1Cl (stereo not given)	none
CO[C@@H]1[C@@H](O[C@@H]2O[C@H](C)[C@@H](O[C@H]3C[C@@](C)(O)[C@@H](OC(=O)CC(C)C)[C@H](C)O3)[C@H](N(C)C)[C@H]2O)[C@@H](CC=O)C[C@@H](C)C(=O)/C=C/C2OC2C[C@@H](C)OC(=O)C[C@H]1OC(C)=O (stereo not given in full)	TDP1 cell CPT 3.8µM, TDP1 cell noCPT 3.3µM (no result: HT1080 IDH1KD tx, HT1080NT lethal, IL1B secr inh)
COc1ccc(CNC(=O)COc2cc3c(c4oc(=O)cc(C)c24)CCC(C)(C)O3)cc1OC	TDP1 cell CPT 20.6µM, TDP1 cell noCPT 23.1µM, IL1B secr inh inconclusive
